The list is not random: actives were taken first. Their share in the collection is about 15%.
ELG1 DNA repair = blocks ELG1-dependent DNA repair in HEK293T cells; 330,000 tested, 2.3% active; HEK293T ELG1-luciferase reporter, luminescence, 16 h; DNA damage induced by 5-fluorouridine; AID 504467; Potency, µM (series often up to 46.1 µM), for inactives: top-dose activity change, negative = inhibition, most hits filed as inhibitors; further: nearly all actives have a fitted effect of over 55% in size
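In this reporter screen, reduction of luminescence relative to DMSO vehicle indicated activity. Compounds and 5-fluorouridine were added together to 2,000 cells per well, incubated for 16 hr at 37 °C, then developed with ONE-Glo.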
TDP1 cell CPT = growth inhibition of DT40 Tdp1-/-;hTDP1 cells with camptothecin (screen for TDP1 inhibitors); Potency, µM (titrated, usually from 46.2 µM), for inactives: at the top dose activity change, negative = growth inhibition, actives largely listed as inhibitors; chicken DT40 Tdp1-/-;hTDP1 cells + 20 nM CPT, ATP luminescence, 48 h; 420,000 tested, 12% active; further: nearly all actives have a fitted effect of over 55% in size
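Cell growth measured by CellTiter-Glo luminescence after a minimum 48 h, 37 C compound exposure with 20 nM CPT in Tdp1-knockout DT40 cells stably expressing hTDP1, seeded 400/well; qHTS titration format.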
RORg inh = blocks mouse ROR gamma transcriptional activity; P51450; Drosophila S2 Gal4-RORgamma UAS-luciferase reporter, 20 h; Potency, µM (top dose mostly 53.6 µM), inactives show at the top dose activity change, negative = inhibition, most hits filed as inhibitors; 310,000 tested, 5.4% active; further: nearly all actives have a fitted effect of over 60% in size
Target sequence (P51450 whole entry, looked up, the tested form may be a part): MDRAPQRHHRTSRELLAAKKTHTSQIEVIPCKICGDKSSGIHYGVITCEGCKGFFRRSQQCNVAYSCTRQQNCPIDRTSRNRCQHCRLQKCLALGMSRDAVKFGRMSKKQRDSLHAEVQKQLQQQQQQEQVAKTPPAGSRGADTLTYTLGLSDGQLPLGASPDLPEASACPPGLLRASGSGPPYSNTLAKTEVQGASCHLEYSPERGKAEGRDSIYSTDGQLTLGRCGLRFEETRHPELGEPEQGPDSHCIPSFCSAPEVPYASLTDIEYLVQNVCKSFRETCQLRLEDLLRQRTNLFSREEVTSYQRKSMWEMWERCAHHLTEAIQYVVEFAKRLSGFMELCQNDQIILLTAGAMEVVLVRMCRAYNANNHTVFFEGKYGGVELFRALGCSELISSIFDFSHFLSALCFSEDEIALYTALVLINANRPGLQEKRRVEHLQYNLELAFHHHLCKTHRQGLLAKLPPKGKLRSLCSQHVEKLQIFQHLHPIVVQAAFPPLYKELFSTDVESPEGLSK
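Schneider cells (Drosophila), stable Gal4 DBD–ROR gamma + UAS-luc; 1 hr cmpd preincubation; Cu2+ induction 700 uM final; 20 hr ambient; luminescence.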
TDP1 cell noCPT = qHTS for Inhibitors of human tyrosyl-DNA phosphodiesterase 1 (TDP1): qHTS in cells in absence of CPT; DT40 Tdp1-/- hTDP1 cells, no CPT, ATP luminescence, 48 h; Potency, µM (highest dose often 46.2 µM), for the others: at the highest dose activity change, negative = growth inhibition, hits mostly inhibitors; 420,000 tested, 15% active; further: nearly all actives have a fitted effect of over 55% in size
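Growth of hTDP1-complemented DT40 Tdp1-knockout cells is measured by ATP luminescence after at least 48 hr compound exposure at 37 °C, with DMSO substituting for the 20 nM CPT used in the parallel screen.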
VP16 counter = counter-screen for ROR gamma inhibitors: Gal4-VP16 reporter; Drosophila S2 Gal4-VP16 UAS-luciferase, luminescence, 20 h; Potency, µM (highest dose often 53.6 µM), for the others: at the highest dose activity, negative = inhibition, hits mostly inhibitors; 310,000 tested, 3.5% active; AID 2546;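 further: Gal4-VP16 expression switched on by copper sulfate through the metallothionein promoter; nearly all actives have a fitted effect of over 50% in size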
12-LOX inh = inhibitors of human 12S-lipoxygenase ALOX12 | P18054 | 580,000 tested, 1.1% active | purified 12hLO, xylenol orange hydroperoxide absorbance | AID 1671190 | Potency, µM (series often up to 108 µM), for inactives: top-dose activity change, negative = inhibition, most hits filed as inhibitors
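Hydroperoxide product was detected by ferrous iron/xylenol orange as the 573 to 405 nm absorbance ratio. Arachidonic acid at 40 uM (final) was turned over for 30 min at room temperature by 150 nM human 12hLO, pH 7.0 Hepes buffer, after 15 min compound preincubation.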
Numbers without * were called inactive; ? = inconclusive; . = no result shown; [ ] = remark or other dose. The call rests on the fitted dose curve; in most records, active means well fitted curve in the direction sought with a large enough effect; inconclusive means small, poorly fitted or top-dose-only effect, or another doubt; inactive means no such curve, though single readings can be large; an effect the other way counts as inactive or inconclusive. On the % scale 0 is the no-effect control and ±100 the full control effect; potency means the concentration at half of the fitted maximal effect.

SMILES	ELG1 DNA repair	TDP1 cell CPT	RORg inh	TDP1 cell noCPT	VP16 counter	12-LOX inh
CN(Cc1ccccc1)C(=O)c1cc2ccccc2oc1=O	.	.	.	.	.	20%
Cc1ccccc1OC(C)C(=O)Nc1ccc2c(c1)OCCO2 (configuration not stated)	?	-13%	11%	4%	27%	-29%
O=C(O)c1ccc(N=NNc2cccc([N+](=O)[O-])c2)cc1	?	1%	14%	?	-22%	-17%
CCc1nnc(CN(C)C(=O)c2cnc(-c3ccc(C)cc3)[nH]c2=O)o1	.	.	.	.	.	56%
CCOC(=O)c1cnc2ccc(C(=O)OC)cc2c1NCCN1CCOCC1	-21%	?	-9%	-18%	-3%	-5%
COc1ccccc1N1CCN(C(CNC(=O)C2CCCCC2)c2cccnc2)CC1 (configuration not stated)	-14%	8.2µM*	?	10µM*	-1%	9%
O=C(Nc1ccc(Cl)cc1)C1CCN(S(=O)(=O)c2ccc(Br)s2)CC1	.	?	.	23µM*	.	?
COc1ccc(COCC(O)CNC(=O)C2CC2)cc1 (configuration not stated)	.	.	.	.	.	5%
C=CCn1c(C)cc(C(=O)CSc2nc3ccccc3[nH]2)c1C	?	21µM*	10µM*	9.2µM*	13µM*	6%
O=[N+]([O-])c1ccc(Oc2ccc(-c3cnc4ccccc4n3)cc2[N+](=O)[O-])cc1	?	10µM*	?	15µM*	1%	-2%
O=C(CSc1nc2cc(Cl)ccc2s1)N1CCC(Cc2ccccc2)CC1	.	.	.	.	.	5%
O=C(NC(c1ccc(-c2ccccc2)cc1)c1cnccn1)C1CCN(CCN2C(=O)c3ccccc3C2=O)CC1 (configuration not stated)	.	23µM*	.	23µM*	.	10%
COc1ccc(C2SCCN2C(=S)Nc2ccc(Cl)cc2)cc1 (configuration not stated)	16%	-21%	13µM*	-12%	?	-20%
COc1ccc(-n2cc(CN3CCC(O)CC3)c(-c3cccc(F)c3)n2)cc1	.	.	.	.	.	23%
Cc1cc(CNC(=O)c2ccc(CN3CCCCC3)cc2)ccc1F	.	.	.	.	.	-9%
O=c1[nH]ncc(N2CCN(C(c3ccccc3)c3ccccc3)CC2)c1Cl	-3%	21µM*	-14%	10µM*	2%	-21%
COc1ccccc1N=C(C)C1=C(O)CC(c2ccccc2)CC1=O (configuration not stated)	-9%	0.52µM*	-11%	0.82µM*	24%	-9%
COc1ncnc2c1ncn2CCCNc1ccc(C)c(C)c1	.	?	.	13µM*	.	0%
COc1ccc(C(=O)N(C)CC23CC4CC(CC(C4)C2)C3)c(O)c1	.	.	.	.	.	-14%
Cc1ccc(OCc2nc(C#N)c(N3CCCCCC3)o2)cc1	.	.	.	.	.	-4%
COc1ccc(-n2c(C)nc3cc(C(=O)N4CCOCC4)ccc32)cc1	?	4%	2µM*	-21%	-7%	-4%

Assay outcomes (PubChem BioAssay)
